L3MBTL1 inh: L3MBTL1 (human) inhibition | Potency, µM (highest dose often 57.1 µM), hits mostly inhibitors | AlphaScreen L3MBTL1–H3K9me1 peptide binding | hit rate 0.66% among 230,000 | AID 485360 | Q9Y468; note: nearly all actives have a fitted effect of over 60% in size
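Read-out is AlphaScreen signal from streptavidin donor and nickel chelate acceptor beads (10 ug/mL final each) bridging L3MBTL1 (50 nM) and biotinylated K9-monomethylated H3(1-15) peptide (75 nM), after 30 min compound exposure at room temperature.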
HP1b chromo inh: inhibitors of HP1-beta chromodomain binding to methylated histone tails | P83916 | AlphaScreen HP1-beta / biotin-H3K9me3 peptide binding | Potency, µM (doses to about 114 µM), hits mostly inhibitors | hit rate 0.56% among 390,000 | AID 540317; note: nearly all actives have a fitted effect of over 70% in size
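Compound inhibition of the preformed complex between 50 nM HP1-beta and 50 nM biotinylated H3K9me3 peptide was read by AlphaScreen. Buffer was PBS pH 7.4 with 0.01% Tween-20. Incubations ran 30 min at room temperature, with 10 ug/mL donor/acceptor beads.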
JMJD2A Tudor inh: JMJD2A Tudor domain (human) inhibition; AlphaScreen JMJD2A-Tudor / H3K4me3 peptide binding; Potency, µM (series often up to 114 µM), hits mostly inhibitors; hit rate 4.4% among 390,000; AID 504339; note: nearly all actives have a fitted effect of over 50% in size
BAZ2B inh: inhibitors of human BAZ2B bromodomain | Potency, µM (series often up to 114 µM), hits mostly inhibitors | hit rate 4.4% among 360,000 | Q9UIF8 | AlphaScreen BAZ2B-H3K14Ac peptide displacement | AID 504333; note: nearly all actives have a fitted effect of over 60% in size
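BAZ2B (50 nM) with biotin-H3(5-23)K14Ac peptide (50 nM) in PBS pH 7.4, 0.01% Tween-20, preformed 30 min, then compound 30 min at room temperature; top concentration 110uM. AlphaScreen streptavidin donor/nickel chelate acceptor beads (10 ug/mL final), 20 min dark, signal read.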
PI5P4Ka inh: inhibitors of human PI5P4K alpha | P48426 | PI5P4Kalpha enzyme, ADP-Glo luminescence, 60 min; active compounds read low | max response, % | hit rate 1.2% among 330,000 | AID 652105; active = max response of -50% or lower; inconclusive = between -30% and -50%; inactive = -30% or higher; note: value at the top dose of about 77 µM
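Single end-point luminescence (ADP-Glo) quantified ADP from PI5P4Kalpha turnover; ATP 5 microM final, 1 h at RT, 0.1% CHAPS and 0.28 mM EGTA in HEPES pH 7.4.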
KDM4E inh: inhibitors of human JMJD2E histone demethylase | hit rate 1.6% among 230,000 | B2RXH2 | AID 2147 | Potency, µM (series often up to 57.1 µM), actives largely listed as inhibitors | JMJD2E catalytic domain, FDH-coupled NADH fluorescence (FDH is formaldehyde dehydrogenase); active = well fitted inhibition curve with a large enough effect, not every such curve was filed as active; inconclusive = small, poorly fitted or top-dose-only effect, or another doubt; inactive = no such curve, though single readings can be large or run the other way; note: nearly all actives have a fitted effect of over 50% in size
Target sequence (B2RXH2 1-337 limits assumed): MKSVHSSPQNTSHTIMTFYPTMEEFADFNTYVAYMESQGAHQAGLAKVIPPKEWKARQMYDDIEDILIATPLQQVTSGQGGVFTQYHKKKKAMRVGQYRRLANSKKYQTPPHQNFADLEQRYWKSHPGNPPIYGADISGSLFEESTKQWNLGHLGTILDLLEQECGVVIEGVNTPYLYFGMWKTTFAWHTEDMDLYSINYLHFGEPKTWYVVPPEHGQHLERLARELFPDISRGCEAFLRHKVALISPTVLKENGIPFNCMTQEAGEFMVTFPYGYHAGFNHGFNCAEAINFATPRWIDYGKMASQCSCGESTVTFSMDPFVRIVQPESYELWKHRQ
A number is an active result; - = inactive; ? = inconclusive; . = no result shown. Rows were chosen to be rich in hits. Some 5.7% of all compounds tested hit in one or more screens of this group. Unless noted, calls come from the whole dose curve; as a rule, active = well fitted inhibition curve with a large enough effect; inconclusive = small, poorly fitted or top-dose-only effect; inactive = no such curve, though single readings can be large or run the other way.

SMILES | L3MBTL1 inh | HP1b chromo inh | JMJD2A Tudor inh | BAZ2B inh | PI5P4Ka inh | KDM4E inh
CN(C)CCCNC(=O)C[C@H]1C[C@H](C(=O)N2CCCCC2)[C@@]2(CCc3ccccc3)c3[nH]c4cc(-c5ccco5)ccc4c3CCN2C1=O | ? | ? | 50µM | . | - | .
O=[N+]([O-])c1ccccc1/C=C/CN1CCN(Cc2ccc3c(c2)OCO3)CC1 | - | ? | 22.4µM | ? | - | .
COc1cccc(C(=O)Nc2ccc3nc(SCC(=O)N4CCc5ccccc54)sc3c2)c1 | . | - | - | - | . | .
O=C(NCc1ccc(F)cc1)c1cc(Sc2ccc(F)cc2F)nc2ccccc12 | . | - | - | - | . | .
O=C(CNS(=O)(=O)c1c(F)cc(F)cc1Br)OCC(=O)N1CCCC1=O | - | - | - | - | - | .
COc1ccc(-c2cc(C(C)=O)c(C)n2CCC(=O)Nc2ccc(C(F)(F)F)cc2)cc1 | . | - | - | - | . | .
CCN(CC)CCC(c1ccc(N(C)C)cc1)c1c(OC)cc(OC)c2c(-c3ccccc3)cc(=O)oc12 (configuration not stated) | . | ? | 22µM | 32µM | - | -
CSc1ccc(-c2nc3cnccn3c2Nc2ccc3c(c2)OCO3)cc1 | . | 45µM | ? | 11µM | - | -
O=C(CN1CCN(Cc2cccc(F)c2)CC1)NCc1ccccc1 | - | - | - | - | - | .
Cc1ccnc(Nc2nc(-c3ccc(O)cc3O)cs2)c1 | - | - | ? | 50µM | - | .
CCOc1ccc(N2C(=O)/C(=C/c3ccccn3)SC2=S)cc1 | - | - | - | - | - | -
Cc1ccc(C)c(CN2C(=O)c3ccccc3S(=O)(=O)c3ccc(C(=O)N4CCCC4)cc32)c1 | . | - | - | - | . | .
COc1cc2c(cc1OC)C(COc1ccc3c(C)cc(=O)oc3c1)N(C(=O)c1ccccc1C)CC2 (configuration not stated) | . | - | - | - | . | .
CN1CCCN(C(c2ccccc2)c2ccc(Cl)cc2)CC1 (configuration not stated) | - | - | 79µM | ? | - | ?
Cc1ccc(-n2ncc(C(=O)NCc3ccccc3C)c2-n2cccc2)cc1 | . | - | - | - | . | .
CCN(CC)C(=O)CSc1nc2ccc(NC(=O)CSc3nccn3C)cc2s1 | ? | - | - | - | . | -
CCn1c(Cc2cccn2C)nnc1SCC(=O)c1ccc(C)cc1 | - | - | ? | 50.1µM | - | ?
Cc1cc(C)c2c(=O)n(CC(=O)NCCCN3CCN(c4ccccc4F)CC3)sc2n1 | - | 2.5µM | 1µM | ? | -77 | 28µM
CCOc1ccc(CN2CCc3nc(N4CCN(c5ccccn5)CC4)ncc3C2)cc1OC | . | - | 89µM | 79µM | . | .
COc1cc(NC(=O)CC2C(=O)N(c3cccc(C)c3)C(=O)N2Cc2ccc(F)cc2)cc(OC)c1 (configuration not stated) | . | - | - | - | . | .
O=[N+]([O-])c1ccc(C(c2sc3nc(-c4ccco4)nn3c2O)N2CCN(c3cccc(Cl)c3)CC2)cc1 (configuration not stated) | . | - | ? | ? | . | .
Cc1ccc(CNC(=O)CS(=O)(=O)c2cccc3nsnc23)cc1 | . | - | - | - | . | .
CCOC(=O)c1ccc2c(c1)C1C=CCC1C(C(=O)O)N2 (configuration not stated) | 3.16µM | . | . | 6.31µM | . | ?
CCOC(=O)c1cc(-c2ccc(C)cc2)n(CCC(=O)N2CCN(c3ccccn3)CC2)c1C | - | ? | 35.5µM | 44.7µM | - | -
O=C(CCN1C(=O)/C(=C/c2ccco2)SC1=S)Nc1ccc(O)cc1C(=O)O | . | 18µM | 28µM | 50µM | -63 | .
Cc1ccc2c(=O)c(C(=O)c3ccc(F)cc3)cn(CC(=O)NCc3ccccc3)c2n1 | . | - | - | - | . | .
COc1ccc2ccccc2c1/C=N/N1C(=O)CSC1=S | ? | - | ? | . | - | -
